Screening results from PubChem BioAssay.
SW480 rereplic: A quantitative high throughput screen for small molecules that induce DNA re-replication in SW480 colon adenocarcinoma cells; SW480 DNA re-replication, Hoechst DNA content imaging, 48 h; Potency, µM (titrated, usually from 46.1 µM), inactives show at the top dose re-replication activation, actives largely listed as activators; 1.8% of 340,000 active; AID 624297, 2012; also: potency is read from the fitted curve at half-maximal effect; % of control where 0% means no effect; nearly all actives have a fitted effect of over 55% in size
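Readout is total intensity of Hoechst-stained nuclei, excited at 405 nm and collected at 500-530 nm. Compound treatment lasted 48 hr at 37 C in 5% CO2 before staining.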
Giardia killer: Small Molecules that selectively kill Giardia lamblia: qHTS | Giardia lamblia trophozoite viability | activity change, % at 7.66 µM, hits read low | 0.15% of 340,000 active; in the data active = activity change below about -80%; inconclusive = between about -30% and that limit;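 also: parasites exposed to compound for two days anaerobically before the ATP read; % is scaled to controls: 0 for no effect and ±100 for the full control effect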
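Each well holds 100 Giardia trophozoites and compound. After two days (48 hrs) at 37 deg C in anaerobic conditions, ATP is quantified by luminescence.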
BCR signal inh: qHTS Assay to Find Inhibitors of Chronic Active B-Cell Receptor Signaling | ABC-DLBCL IkBa-CBG/CBR reporter, luminescence ratio, 4 h | 0.05% of 340,000 active | Potency, µM (doses to about 46.1 µM), inactives show at the top dose activity change, negative = inhibition, usual class: inhibitors; active = well fitted inhibition curve with a large enough effect in the signal ratio, with a control signal flat, not every such curve was filed as active; inconclusive = small, poorly fitted or top-dose-only effect, or effect the other way, or a change in a side signal; the % refers to the signal ratio;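 also: potency is read from the fitted curve at half-maximal effect; plate controls were basal doxycycline-induced cells for no effect and cells given 10 µM MG132 for full effect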
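Cell line TMD8 (human ABC DLBCL), stably expressing tet-inducible CBG68-IkBa fusion and CBR; IMDM/0.5% FBS; cpd up to 46 uM; dox induction, 4 h, 37C/5% CO2; dual luminescence; green/red ratio; MG132 control.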
RORg inh: qHTS for inhibitors of ROR gamma transcriptional activity | Potency, µM (top dose mostly 53.6 µM), for inactives: at the highest dose activity change, negative = inhibition, most hits filed as inhibitors | Drosophila S2 Gal4-RORgamma UAS-luciferase reporter, 20 h | 5.4% of 310,000 active; also: potency is read from the fitted curve at half-maximal effect; % is scaled to controls: 0 for no effect and ±100 for the full control effect; nearly all actives have a fitted effect of over 60% in size
Target sequence (P51450 whole entry, looked up, the tested form may be a part): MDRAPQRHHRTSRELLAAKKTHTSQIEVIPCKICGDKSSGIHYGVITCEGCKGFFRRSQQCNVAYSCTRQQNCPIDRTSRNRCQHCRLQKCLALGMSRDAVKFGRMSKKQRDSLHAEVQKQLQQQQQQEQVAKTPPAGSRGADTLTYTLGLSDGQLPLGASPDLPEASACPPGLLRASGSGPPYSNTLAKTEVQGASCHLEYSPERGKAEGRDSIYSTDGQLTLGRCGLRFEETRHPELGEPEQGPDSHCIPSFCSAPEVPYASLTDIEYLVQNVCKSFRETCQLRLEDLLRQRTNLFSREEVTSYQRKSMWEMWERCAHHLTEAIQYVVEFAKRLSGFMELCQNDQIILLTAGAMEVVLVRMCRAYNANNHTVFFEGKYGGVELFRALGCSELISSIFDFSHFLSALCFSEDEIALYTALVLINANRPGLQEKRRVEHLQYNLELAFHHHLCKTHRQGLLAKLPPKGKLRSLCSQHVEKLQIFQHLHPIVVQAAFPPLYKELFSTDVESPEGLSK
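Luminescence from a UAS-regulated Photinus luciferase reporter in stably transfected Drosophila Schneider cells is measured; decreased signal marks ROR gamma inhibition. Fusion expression is induced by 700 uM copper sulfate for 20 hr.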
Gal4-VP16 FLuc: VP16 counterscreen qHTS for inhibitors of ROR gamma transcriptional activity; Drosophila S2 Gal4-VP16 UAS-luciferase, luminescence, 20 h; Potency, µM (highest dose often 53.6 µM), inactives show at the top dose activity, negative = inhibition, hits mostly inhibitors; 3.5% of 310,000 active; AID 2546, 2010;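 also: Gal4-VP16 expression switched on by copper sulfate through the metallothionein promoter; potency is read from the fitted curve at half-maximal effect; % is scaled to controls: 0 for no effect and ±100 for the full control effect; nearly all actives have a fitted effect of over 50% in size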
MCF10A rereplic: A quantitative high throughput screen for small molecules that induce DNA re-replication in MCF 10a normal breast cells; Potency, µM (highest dose often 46.1 µM), inactives show at the top dose activity, positive = re-replication, actives largely listed as activators; MCF 10A DNA re-replication, Hoechst nuclear intensity, 48 h; 2.9% of 350,000 active; AID 624296, 2012; also: potency is read from the fitted curve at half-maximal effect; % of control where 0% means no effect; nearly all actives have a fitted effect of over 50% in size
* hit, by the source's call; ? = inconclusive; . = not tested or not shown; [ ] = remark or other dose. An excerpt weighted towards active compounds, which were near 8.3% of everything screened. Unless noted, calls follow the shape of the dose curve; as a rule, active = well fitted curve in the direction sought with a large enough effect; inconclusive = small, poorly fitted or top-dose-only effect, or another doubt; inactive = no such curve, though single readings can be large; an effect the other way counts as inactive or inconclusive.

SMILES	SW480 rereplic	Giardia killer	BCR signal inh	RORg inh	Gal4-VP16 FLuc	MCF10A rereplic
O=C(Cn1nnc(-c2ccccc2F)n1)N1CCCCC1	-45.2%	18.3	-0.5%	-9.6%	-8.5%	?
Cc1nnc(NC(=O)c2ccc(S(=O)(=O)N3CC(C)OC(C)C3)cc2)o1 (centres undefined)	1.1%	-0.6	-1.4%	4.47µM*	3.98µM*	12.8%
CC(=O)n1cc(/C=N/NC(=O)c2ccccc2O)c2ccccc21	28.7%	-4.4	?	2.82µM*	3.55µM*	0.2%
CCN(CC)CCCNc1cc(C)nc2cc(-c3cccs3)nn12	?	-28.5	-7.2%	11.2µM*	?	?
CC(C)C[C@H]1CNC(=S)N1CC1CCN(CCC23CC4CC(CC(C4)C2)C3)CC1	?	9.5	.	.	.	-42.4%
CCn1c(-c2ccc(C)cc2)n[nH]c1=S	-2.3%	-23.4	-2.7%	8.91µM*	11.2µM*	-5.8%
Cc1[nH]nc2c1C1(CCN(C(=O)OCc3ccccc3)CC1)C(C#N)=C(N)O2	-7.8%	6.0	?	5.01µM*	?	11.0%
CCC(=O)c1ccc(N2CCN(C(=O)c3ccccc3F)CC2)c(F)c1	21.8%	18.6	5.8%	19.2%	-13.9%[10 µM]	2.1%
C/C(CCN1CCCc2nc(C)c(C)cc21)=N\O[C@@H](C)CN1CCCCc2nc(C)c(C)cc21	.	.	.	4.1%[10 µM]	-6.3%[10 µM]	.
Cc1cccc(OCCCC(=O)NCC(=O)Nc2cccc(C)c2C)c1	?	-21.9	?	4.9%	-8.4%	4.9%
NS(=O)(=O)c1ccc(NC(=O)COC(=O)c2ccc([N+](=O)[O-])s2)cc1	16.4µM*	15.0	?	5.1%	7.9%	3.6%
Cc1ccc(C(=O)N2CCN(c3ncccn3)CC2)c(C)c1	-18.2%	0.7	0.6%	-4.3%	7.3%	3.3%
Cc1ccc(C(=O)N2CCN(c3cccc(Cl)c3)CC2)cc1C	11.6µM*	-0.4	?	-42.1%	17.4%	18.4µM*
COCCNC(=S)Nc1ccc(Cl)c(Cl)c1	-5.1%	-12.0	8.3%	10µM*	?	-1.4%
Cc1cccc(OCc2n[nH]c(=S)o2)c1C	-7.8%	-11.6	-0.4%	?	25.0%	17.8%
COc1cccc2c(SCC(=O)N/N=C/c3ccc(O)cc3O)cc(C)nc12	7.31µM*	-4.2	?	?	2.1%	14.6µM*
CC(C)=CCOc1ccc(/C=C/C(=O)c2ccc(OCC=C(C)C)cc2OCC(=O)O)cc1	-2.5%	.	.	?	-20.1%	11.9µM*
N#CC(c1cccc(Cl)c1)c1ccc2c(C(F)(F)F)cc(C(F)(F)F)nc2n1 (centres undefined)	?	-12.9	.	5.01µM*	3.98µM*	?
COc1cc(NC(=S)NCC2CCCO2)c(OC)cc1Cl (centres undefined)	-128.8%	-18.2	0.4%	10µM*	17.8µM*	-3.1%
Cc1ccc(S(=O)(=O)NC(=NC(Cc2ccccc2)C(=O)O)c2ccccc2)cc1 (centres undefined)	0.9%	-6.6	6.4%	-6.1%	-6.8%	7.1%
O=C(O)CCNS(=O)(=O)c1cccc2nsnc12	-9.7%	-6.8	1.3%	.	.	-4.0%
Cc1ccccc1C(=O)NC(=S)NCC(=O)c1ccccc1	-2.9%	4.2	?	11.2µM*	?	?
O=C(CSc1nc2ccc(N3CCOCC3)cc2c(=O)n1CCc1ccccc1)NCC1CCCO1 (centres undefined)	28.7%	16.2	?	5.62µM*	12.6µM*	23.1µM*
N#CC(C#N)=C1SC(=Nc2ccccc2)C(=Nc2ccccc2)N1c1ccccc1	?	5.7	.	.	.	3.26µM*
COc1cc(NC(=O)c2ccccn2)cc(OC)c1OC	-69.0%	-8.7	9.2%	-5.4%	-10.7%	8.3%
SMILES	SW480 rereplic	Giardia killer	BCR signal inh	RORg inh	Gal4-VP16 FLuc	MCF10A rereplic
CCC(C(=O)Nc1ccon1)c1ccccc1 (centres undefined)	6.7%	5.9	0.1%	12.6%	7.1%	6.8%
O=C(CCC1N=C2c3ccccc3N=C(SCc3ccc(F)cc3)N2C1=O)NCc1ccc(F)cc1 (centres undefined)	.	.	-10.2%	.	.	.
Cc1[nH]c2ccc(-c3nnc(SCC(=O)NCc4ccco4)n3Cc3ccccc3)cc2c1C	7.2%	-10.2	?	18.3%	7.1%	?
COc1ccc2nc(C)cc(SCC(=O)N/N=C/c3ccc(O)cc3O)c2c1	?	6.1	?	17.8µM*	?	6.51µM*
COc1ccccc1/C=N/NC(=O)CSc1ccc2ccccc2n1	?	-17.5	?	-26.9%	0.0%	16.4µM*
Cn1nnnc1NCc1ccccc1F	-7.3%	0.3	7.5%	0.631µM*	3.2%	6.4%
COc1cccc(C2C(C#N)=C(N)SC(c3ccccc3)C2[N+](=O)[O-])c1 (centres undefined)	-5.4%	5.8	-0.1%	-10.2%	-34.5%	6.6%
Cc1cn(C)c(CC(=O)Nc2cccc(C#N)c2)c1C(=O)O	.	.	5.0%	.	.	.
C=CC[C@H](CC(=O)OC(C)(C)C)C(=O)OC[C@@H]1CCCN1C(=O)[C@@H](CC=C)CC(=O)N[C@H](CO)Cc1ccccc1	-3.2%	2.2	2.7%	.	.	24.3%
COC(=O)[C@H](CCSC)NC(=O)[C@@H](Cc1cnc[nH]1)NC(=O)OCc1ccccc1	-1.8%	-10.4	-1.2%	9.3%	5.8%	-1.5%
O=C(NC(=S)Nc1ccccc1N1CCOCC1)c1cccs1	-0.4%	12.1	?	6.31µM*	14.1µM*	?
CC(=O)OCc1c(C(F)(F)F)nn(C)c1Oc1ccccc1	-6.8%	9.8	-0.7%	28.9%	-9.0%	4.1%
COc1ccccc1N1CCN(C(=O)CN(C)S(=O)(=O)c2ccc3c(c2)c(=O)n(C)c(=O)n3C)CC1	-15.1%	-17.0	-1.7%	10.5%	-3.7%	1.2%
O=c1c2cc(F)ccc2sn1-c1ccc(F)cc1	?	-3.8	?	.	.	?
